# Screening data from PubChem BioAssay.
# Shown are actives, neighbours in structure and some others; about 1.2% of the full set was active somewhere.
# RGS7-Gao = regulators of human RGS7-Galphao interaction; P09471; AID 1439; 220,000 compounds, 0.35% hits; Multiplexed bead flow cytometry, RGS7-Galphao binding; actives lie on both sides; binding response (% of control), % at 10 µM; in the data active means binding response below about 49% or above about 150%; inconclusive means no clear call, values can overlap the other calls; inactive means in between;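 further: fluorescent Galphao held in activated GDP-AlF4 state binding bead-coupled RGS7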
# Target sequence (P09471 whole entry, looked up): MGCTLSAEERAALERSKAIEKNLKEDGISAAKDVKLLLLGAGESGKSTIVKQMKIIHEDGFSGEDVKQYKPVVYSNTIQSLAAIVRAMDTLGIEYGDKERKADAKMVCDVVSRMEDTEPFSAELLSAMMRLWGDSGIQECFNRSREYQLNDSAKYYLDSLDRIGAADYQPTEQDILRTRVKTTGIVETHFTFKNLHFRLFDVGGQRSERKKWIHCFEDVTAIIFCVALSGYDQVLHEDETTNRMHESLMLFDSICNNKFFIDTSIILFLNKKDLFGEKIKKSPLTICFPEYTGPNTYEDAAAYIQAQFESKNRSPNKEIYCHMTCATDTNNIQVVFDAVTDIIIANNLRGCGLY
# Avidin bead fluor = avidin bead compound fluorescence profile; Avidin beads, compound fluorescence 488/530 nm, flow cytometry; stronger effect = higher value; fluorescence (KMESF) at 10 µM; 220,000 compounds, 0.38% hits; AID 1775; in the data active means fluorescence above about 47
# GSH bead fluor = GSH bead compound fluorescence profile; fluorescence (KMESF) at 10 µM; AID 1776; GSH beads flow cytometry, compound fluorescence 488/530 nm; stronger effect = higher value; 190,000 compounds, 0.25% hits; in the data active means fluorescence above about 89;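 further: glutathione beads carrying GST-tagged Bcl family fusion proteins plus one bare bead set; values are compound well signal with DMSO vehicle wells as background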
# RGS8-Gao reg = human RGS8-Galphao interaction regulation; P09471; 220,000 compounds, 0.34% hits; response (percent of control binding), % at 10 µM; multiplexed bead flow cytometry, RGS8-Galphao binding; actives lie on both sides; in the data active means response below about 60% or above about 140%; inactive means in between;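 further: Galphao activated as the GDP aluminium fluoride complex binding bead-coupled RGS8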
# RGS16-Gao HTS = regulators of human RGS16-Galphao interaction; O15492+P09471; AID 1441; bead-based flow cytometry RGS16-Galphao binding, fluorescence; actives lie on both sides; binding response (% of control), % at 10 µM; 220,000 compounds, 0.38% hits;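 further: Galphao activated by GDP with aluminum fluoride before binding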
# Target sequence (O15492 whole entry, looked up): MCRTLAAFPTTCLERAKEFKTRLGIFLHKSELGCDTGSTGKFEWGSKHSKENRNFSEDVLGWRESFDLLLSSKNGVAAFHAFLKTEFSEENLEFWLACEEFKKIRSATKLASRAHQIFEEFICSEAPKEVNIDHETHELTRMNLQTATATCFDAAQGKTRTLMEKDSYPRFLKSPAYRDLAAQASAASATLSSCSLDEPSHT
# Target sequence (P09471 whole entry, looked up): as the sequence (P09471 whole entry, looked up) above
# RGS4-Gao reg = modulates binding of RGS4 to human Galphao; binding response (% of control), % at 10 µM; AID 1415; P09471; Multiplexed bead flow cytometry; actives lie on both sides; 220,000 compounds, 0.33% hits; in the data active means binding response below about 49% or above about 150%; inactive means in between;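 further: fluorescent Galphao activated with aluminum fluoride binding bead-coupled RGS4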
# RGS4-Gao HTS = modulates binding between human RGS4 and Galphao; shares compounds with RGS16-Gao HTS; multiplexed bead flow cytometry, RGS–Galpha-o binding; 1,600 compounds, 99% hits; AID 1504; RGS4–Galpha-o binding response, % at 10 µM;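 further: fluorescently labeled Galpha-o bound to GDP with aluminium fluoride binding biotinylated RGS beads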
# Avidin counter = biotin-avidin bead binding disruption counter-screen; shares compounds with RGS16-Gao HTS; streptavidin beads, fluorescein-biotin binding, flow cytometry; inhibition, % at 10 µM; 1,700 tested, under 10 active; AID 1783;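 active means inhibition above 50%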;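 further: median green fluorescence of gated singlet beads compared with DMSO control wells; 0% = DMSO wells and 100% = complete loss of bead fluorescence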
# RGS8-Gao confirm = RGS8-Galphao interaction regulation, single point confirmation; shares compounds with RGS16-Gao HTS; bead-based flow cytometry RGS8-Galphao binding, fluorescence; actives lie on both sides; binding response (% of control), % at 10 µM; 1,700 compounds, 3% hits; AID 1836; in the data active means binding response below about 72% or above about 130%; inactive means in between;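 further: Galphao activated as GDP AlF4 complex before binding bead RGS8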
# RGS7-Gao single = confirmation of regulators of human RGS7-Galphao interaction; AID 1837; response (percent of control binding), % at 10 µM; 1,700 compounds, 7.8% hits; bead-based flow cytometry RGS7-Galphao binding; actives lie on both sides; shares compounds with RGS16-Gao HTS; in the data active means response below about 75% or above about 130%; inactive means in between;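 further: fluorescent Galphao activated with GDP and aluminum fluoride binding bead-coupled RGS7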
# RGS16-Gao single = confirmation of regulators of human RGS16-Galphao interaction; shares compounds with RGS16-Gao HTS; bead-based flow cytometry, RGS16-Galphao binding; actives lie on both sides; response (% of control binding), % at 10 µM; 1,700 compounds, 4% hits; in the data active means response below about 74% or above about 130%; inactive means in between;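 further: Galphao activated as the GDP aluminium fluoride complex binding bead-coupled RGS16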
# RGS4-Gao single = confirmation of regulators of human RGS4-Galphao interaction. 1,700 compounds, 4% hits. RGS4-Galphao binding, multiplexed bead flow cytometry; actives lie on both sides. binding response (% of control), % at 10 µM. shares compounds with RGS16-Gao HTS; in the data active means binding response below about 74% or above about 130%; inactive means in between
# RGS19-Gao conf = confirmation of regulators of human RGS19-Galphao interaction | 1,700 compounds, 5% hits | shares compounds with RGS16-Gao HTS | bead-based flow cytometry RGS19-Galphao binding; actives lie on both sides | response (percent of control binding), % at 10 µM | AID 1841; in the data active means response below about 50% or above about 160%; inactive means in between;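 further: 100% = no compound control and 0% = blank background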
# Starred values were filed as active, the others as inactive; ? = inconclusive; . = no result given; [ ] = remark or other dose. Unless noted, how the calls were made is not given here.
SMILES,RGS7-Gao,Avidin bead fluor,GSH bead fluor,RGS8-Gao reg,RGS16-Gao HTS,RGS4-Gao reg,RGS4-Gao HTS,Avidin counter,RGS8-Gao confirm,RGS7-Gao single,RGS16-Gao single,RGS4-Gao single,RGS19-Gao conf
Cc1ccc(Sc2c(O)c3ccccc3n(C)c2=O)cc1,91.0,1,12,67.5,14.2*,98.6,98.6*,0.5,103.3,106.9,104.6,109.0,96.5
Cc1ccc(-c2nn(CC(=O)N3CCOCC3)c(=O)c3ccccc23)cc1S(=O)(=O)N(C)C,?,62*,.,115.8,152.2,163.3*[activator],.,0.9,101.5,102.1,100.4,99.9,109.8
CCOC(=O)Cc1cc(=O)n2[nH]c(C(C)(C)C)cc2n1,?,7,.,100.5,96.4,106.7,.,.,.,.,.,.,.
CN(C)c1cccc2c1c(NC(=O)c1ccc(Cl)cc1)nn2C,?,6,.,95.8,92.1,96.0,.,.,.,.,.,.,.
CCn1cc(CCC(=O)O)c(C)n1,143.1,24,15,145.5*[activator],158.2,141.6,141.6*,-0.8,100.5,101.3,100.8,101.0,103.8
CCN(C(=O)c1ccc(NC(C)=O)cc1)c1ccccc1,88.0,10,15,71.0,-19.8*,77.7,77.7*,0.8,97.9,97.1,97.0,98.6,99.8
COc1ccc(Br)cc1/C=N/Nc1cccc(C(=O)O)c1,171.9*[activator],78*,12,99.4,98.5,111.6,111.6*,0.9,96.3,63.5*,80.9,79.1,67.4
Cn1c(SCC(N)=O)nnc1-c1ccccc1,105.6,14,49,105.1,115.1,107.0,.,.,.,.,.,.,.
N=c1c2c(-c3ccccc3)c(-c3ccccc3)n(Cc3ccco3)c2ncn1Cc1ccccc1,98.5,14,12,90.4,93.5,96.5,.,.,.,.,.,.,.
CCCN1C(=O)C2(SC(NC(C)=O)=NN2C(C)=O)c2cc(C)cc(C)c21 (stereo not drawn),?,3,.,79.0,96.3,97.7,.,4.4,110.1,97.8,112.7,100.1,98.5
FC(F)Sc1nc(-c2ccccc2)c(-c2ccccc2)n1C(F)F,173.5*[activator],100*,19,100.0,106.3,117.1,117.1*,-1.0,101.8,96.8,99.9,99.7,86.4
O=c1[nH]c2c(c(=O)[nH]1)CCC2,?,11,15,97.8,95.2,98.2,.,.,.,.,.,.,.
CC(C)(C)C(=O)Nc1ccccc1C(=O)OCC(=O)c1ccc2c(c1)OCCO2,98.7,3,10,99.1,94.3,99.3,.,.,.,.,.,.,.
O=C(CSc1nc(O)cc(=O)n1C1CCCC1)Nc1cccc(Cl)c1Cl,101.2,12,26,100.6,99.6,100.5,.,.,.,.,.,.,.
Cc1ccc(C(=O)COC(=O)CCC(=O)Nc2ccccc2Cl)cc1[N+](=O)[O-],99.5,7,13,114.0,126.8,101.0,.,.,.,.,.,.,.
O=C(/C=C/c1cccnc1)c1ccc(NC(=O)c2cccc(Br)c2)cc1,100.2,5,21,99.2,100.9,100.7,.,.,.,.,.,.,.
CCOC(=O)c1sc(NC(=O)COC(=O)C(CCSC)NC(C)=O)nc1C (stereo not drawn),84.5,6,13,78.0,9.0*,86.1,86.1*,1.7,102.3,104.2,102.5,104.8,116.6
CCc1c(C)nc(SCC(=O)N2CCCCC2CC)[nH]c1=O (stereo not drawn),?,8,.,98.3,100.8,98.3,.,.,.,.,.,.,.
CCn1c(SCC(=O)Nc2nc3ccc(C)cc3s2)nc2c(c1=O)SC(C)C2 (stereo not drawn),157.6*[activator],117*,24,101.3,109.4,111.9,111.9*,.,.,.,.,.,.
Cc1ccc(-c2nn(CCC(=O)O)cc2CCC(=O)O)cc1,103.6,12,12,103.3,100.2,104.5,.,.,.,.,.,.,.
Cc1ccc(NC(=O)CSc2nc3ccccc3c(=O)n2CCCN2CCCCC2)cc1Cl,121.2,9,5,148.8*[activator],300.3,114.8,114.8*,0.7,100.6,61.5*,86.6,71.5*,71.8
CC(C)(C)c1ccc(-c2nc(-c3ccncc3)no2)cc1,89.4,3,20,75.0,22.9*,81.4,81.4*,.,.,.,.,.,.
O=C(Nc1cccc2ncccc12)c1cccnc1,.,.,17,.,.,.,.,-1.0,104.4,109.6,97.8,104.1,83.1
CCOc1ccc(Br)cc1-c1noc(-c2cccs2)n1,12.0*,-3,21,8.4*,-8.5,21.3*,.,0.0,98.6,96.8,96.4,96.8,100.0
O=C(Nc1ccccc1F)C1CCN(C(=O)Cc2ccccc2)CC1,104.0,2,28,95.4,62.8,108.8,.,.,.,.,.,.,.
SMILES,RGS7-Gao,Avidin bead fluor,GSH bead fluor,RGS8-Gao reg,RGS16-Gao HTS,RGS4-Gao reg,RGS4-Gao HTS,Avidin counter,RGS8-Gao confirm,RGS7-Gao single,RGS16-Gao single,RGS4-Gao single,RGS19-Gao conf
Nc1nc(N2CCN(C(c3ccccc3)c3ccccc3)CC2)n[nH]1,39.1*,2,11,57.0*,91.2,82.0,82.0*,2.7,100.0,88.3,95.0,94.0,86.2
COc1cc(C2Oc3ccccc3C=C2[N+](=O)[O-])cc(OC)c1OC (stereo not drawn),?,8,.,99.9,98.9,100.3,.,.,.,.,.,.,.
CC(Oc1ccc(Cl)cc1Cl)c1nc(-c2ccc(NC(=O)c3cccnc3)cc2)no1 (stereo not drawn),96.2,13,23,100.1,90.7,97.7,.,.,.,.,.,.,.
CC(C)CC(=O)Nc1cccc(C(C)O)c1 (stereo not drawn),203.1*[activator],173*,9,89.8,151.2,114.5,114.5*,1.9,101.8,106.1,99.3,101.6,136.7
CC(=O)Oc1ccc2c(=O)c(Oc3ccccc3)c(C)oc2c1OC(C)=O,42.6*,3,21,53.7*,-3.1,48.8*,.,-1.0,96.2,94.4,93.5,95.0,93.4
O=C(N/N=C/c1ccc(Cl)cc1)C(=O)N1CCCCCC1,103.4,9,15,100.8,99.7,103.8,.,.,.,.,.,.,.
Cc1nn(Cc2nnc(SCC(=O)Nc3ccc(Cl)cc3)n2C)c(C)c1[N+](=O)[O-],?,9,.,101.6,99.1,96.8,.,.,.,.,.,.,.
